Reference: PubChem BioAssay (Tox21)
Results filed as inconclusive are left out. Activity calls are given as the source filed them. The call rests on the fitted dose curve; in most records, active means well fitted curve in the direction sought with a large enough effect in the repeat runs; inconclusive means weak or mixed curves; inactive means no such curve, though single readings can be large; an effect the other way counts as inactive or inconclusive.

Experiments:
[1] = A CellTox Green Cytotoxicity Assay to monitor cytotoxicity in HEK293 cells - 40 hour (AID 1224871); further: nearly all actives have a fitted effect of over 45% in size
Outline: (§1)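 Cells (HEK293, 600/well) and dye reagent are dispensed together. After 5 h at 37 C, 23 nL compound is pinned in. Plates stay at 37 C for 40 h with fluorescence read at 0h, 8h, 16h, 24h, 32h and 40h.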

[2] = qHTS RealTime-Glo MT Cell Viability Assay in HEK293 cells - 16 hour (AID 1224872); further: top concentration of the series differs between compounds; nearly all actives have a fitted effect of over 50% in size
Outline: (§2)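 HEK293 cells seeded with NanoLuc/prosubstrate reagent, rested 5 h at 37 C, then dosed and kept at 37 C up to 40 h. Nonlytic real-time luminescence from viable cells read at 0, 8, 16, 24, 32 and 40 h.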

[3] = qHTS RealTime-Glo MT Cell Viability Assay in HepG2 cells - 8 hour (AID 1224873); further: nearly all actives have a fitted effect of over 55% in size
Outline: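 HepG2 cells mixed with RealTime-Glo MT reagents (NanoLuc plus cell-permeant prosubstrate) were seeded at 600 cells/well, incubated 5 h at 37 C/5% CO2, then pinned with compounds in DMSO; nonlytic luminescence tracked viability during 40 h treatment.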

[4] = qHTS RealTime-Glo MT Cell Viability Assay in HEK293 cells - 40 hour (AID 1224874); conditions: RealTime-Glo luminescence; max response: hits give low values; further: nearly all actives have a fitted effect of over 50% in size
Outline: (§3)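 Real-time viability in HEK293: signal arises when living cells convert a prosubstrate for NanoLuc in the medium, so luminescence tracks viable cell number. Compound (23 nL, DMSO) added 5 h post-seeding; kinetic reads at 0–40 h, 37 C.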

[5] = A CellTox Green Cytotoxicity Assay to monitor cytotoxicity in HEK293 cells - 24 hour (AID 1224875); further: series mostly up to about 77 µM; nearly all actives have a fitted effect of over 45% in size
Outline: as §1

[6] = A CellTox Green Cytotoxicity Assay to monitor cytotoxicity in HepG2 cells - 16 hour (AID 1224876); further: nearly all actives have a fitted effect of over 45% in size
Outline: (§4)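 Cells and non-lytic dye reagent are dispensed together (600 HepG2 cells/well) and incubated 5 h before DMSO compound transfer. Kinetic fluorescence is then recorded in the same wells during 40 h at 37 C.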

[7] = qHTS RealTime-Glo MT Cell Viability Assay in HepG2 cells - 32 hour (AID 1224877); further: nearly all actives have a fitted effect of over 55% in size
Outline: (§5)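 HepG2 cells (600/well) were dispensed with RealTime-Glo reagents, incubated 5 h at 37 °C, then treated with compounds in DMSO for up to 40 h. Nonlytic NanoLuc luminescence reflecting viable cells was read at each stated time point.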

[8] = A CellTox Green Cytotoxicity Assay to monitor cytotoxicity in HepG2 cells - 24 hour (AID 1224878); further: nearly all actives have a fitted effect of over 45% in size
Outline: as §4

[9] = A CellTox Green Cytotoxicity Assay to monitor cytotoxicity in HepG2 cells - 40 hour (AID 1224879); further: nearly all actives have a fitted effect of over 40% in size
Outline: as §4

[10] = qHTS RealTime-Glo MT Cell Viability Assay in HEK293 cells - 0 hour (AID 1224880)
Outline: as §3

[11] = A CellTox Green Cytotoxicity Assay to monitor cytotoxicity in HEK293 cells - 32 hour (AID 1224881); further: nearly all actives have a fitted effect of over 40% in size
Outline: as §1

[12] = A CellTox Green Cytotoxicity Assay to monitor cytotoxicity in HepG2 cells - 0 hour (AID 1224882); further: nearly all actives have a fitted effect of over 35% in size
Outline: as §4

[13] = A CellTox Green Cytotoxicity Assay to monitor cytotoxicity in HepG2 cells - 32 hour (AID 1224883); further: nearly all actives have a fitted effect of over 50% in size
Outline: as §4

[14] = A CellTox Green Cytotoxicity Assay to monitor cytotoxicity in HEK293 cells - 8 hour (AID 1224884); further: nearly all actives have a fitted effect of over 35% in size
Outline: as §1

[15] = qHTS RealTime-Glo MT Cell Viability Assay in HepG2 cells - 16 hour (AID 1224885); further: nearly all actives have a fitted effect of over 50% in size
Outline: as §5

[16] = qHTS RealTime-Glo MT Cell Viability Assay in HEK293 cells - 24 hour (AID 1224886)
Outline: as §2

[17] = qHTS RealTime-Glo MT Cell Viability Assay in HEK293 cells - 8 hour (AID 1224887)
Outline: as §3

[18] = A CellTox Green Cytotoxicity Assay to monitor cytotoxicity in HEK293 cells - 16 hour (AID 1224888); further: nearly all actives have a fitted effect of over 35% in size
Outline: as §1

[19] = qHTS RealTime-Glo MT Cell Viability Assay in HepG2 cells - 0 hour (AID 1224889); further: nearly all actives have a fitted effect of over 50% in size
Outline: as §5

[20] = A CellTox Green Cytotoxicity Assay to monitor cytotoxicity in HepG2 cells - 8 hour (AID 1224890); further: nearly all actives have a fitted effect of over 45% in size
Outline: as §4
On the % scale 0 is the no-effect control and ±100 the full control effect.

O=C(O)c1ccccc1-n1cc(C(=O)O)c(=O)c2cc(Nc3c(F)cc(F)cc3Cl)c(Cl)cc21
inactive: Potency [1] | Potency [2] | outcome [3] | max response [4] 0.656% | Potency [5] | Potency [6] | Potency [7] | Potency [8] | Potency [9] | Potency [10] | Potency [11] | Potency [12] | Potency [13] | Potency [14] | outcome [15] | Potency [16] | Potency [17] | Potency [18] | Potency [19] | Potency [20]

COC=O
inactive: cytotoxicity increase [1] -12.8% [at 6.97 µM] | activity change, negative = cytotoxicity [2] 11.7% [at 6.97 µM] | viability change, negative = cytotoxic [3] 6.21% [at 6.97 µM] | max response [4] 19.4% | activity change [5] -10.8% [at 6.97 µM, hits give high values] | cytotoxicity increase [6] -4.94% [at 6.97 µM] | activity change, negative = cytotoxic [7] 2.87% [at 6.97 µM] | cytotoxicity [8] -6.04% [at 6.97 µM] | cytotoxicity increase [9] -7.18% [at 6.97 µM] | activity change, negative = cytotoxicity [10] -6.16% [at 6.97 µM] | cytotoxicity increase [11] -12.1% [at 6.97 µM] | cytotoxicity [12] 0.137% [at 6.97 µM] | cytotoxicity increase [13] -4.32% [at 6.97 µM] | cytotoxicity increase [14] -11.8% [at 6.97 µM] | activity change, negative = cytotoxic [15] 5.42% [at 6.97 µM] | activity change, negative = cytotoxicity [16] 14.1% [at 6.97 µM] | activity change, negative = cytotoxicity [17] 3.22% [at 6.97 µM] | activity change [18] -10.1% [at 6.97 µM, hits give high values] | cytotoxicity increase [20] -0.393% [at 6.97 µM]

Cc1c(-c2cccnc2)c2ccccc2n1CCCCC(=O)O
inactive: Potency [1] | Potency [2] | outcome [3] | max response [4] 2.18% | Potency [5] | Potency [6] | Potency [7] | Potency [8] | Potency [9] | Potency [10] | Potency [11] | Potency [12] | Potency [13] | Potency [14] | outcome [15] | Potency [16] | Potency [17] | Potency [19] | Potency [20]

[O-][n+]1ccc(Cl)cc1
inactive: Potency [1] | Potency [2] | outcome [3] | max response [4] 17.4% | Potency [5] | Potency [6] | Potency [7] | Potency [8] | Potency [9] | Potency [10] | Potency [11] | Potency [12] | Potency [13] | Potency [14] | outcome [15] | Potency [16] | Potency [17] | Potency [18] | Potency [20]

CC(C)(C)c1cc(C=O)cc(C(C)(C)C)c1O
inactive: Potency [1] | Potency [2] | outcome [3] | max response [4] -0.177% | Potency [5] | Potency [6] | Potency [7] | Potency [8] | Potency [9] | Potency [10] | Potency [11] | Potency [12] | Potency [13] | Potency [14] | outcome [15] | Potency [16] | Potency [17] | Potency [18] | Potency [20]

CCc1cnc(C(=O)O)c(C(=O)O)c1
inactive: Potency [1] | Potency [2] | outcome [3] | max response [4] 5.23% | Potency [5] | Potency [6] | Potency [7] | Potency [8] | Potency [9] | Potency [10] | Potency [11] | Potency [12] | Potency [13] | Potency [14] | outcome [15] | Potency [16] | Potency [17] | Potency [18] | Potency [20]

CC(=O)c1cccnc1
inactive: Potency [1] | Potency [2] | outcome [3] | max response [4] -6.53% | Potency [5] | Potency [6] | Potency [7] | Potency [8] | Potency [9] | Potency [10] | Potency [11] | Potency [12] | Potency [13] | Potency [14] | outcome [15] | Potency [16] | Potency [17] | Potency [18] | Potency [19] | Potency [20]

CC(C)CCCCCCCOC(=O)c1ccc(C(=O)OCCCCCCCC(C)C)c(C(=O)OCCCCCCCC(C)C)c1
inactive: Potency [1] | Potency [2] | outcome [3] | max response [4] 11.4% | Potency [5] | Potency [6] | Potency [7] | Potency [8] | Potency [9] | Potency [10] | Potency [11] | Potency [12] | Potency [13] | Potency [14] | outcome [15] | Potency [16] | Potency [17] | Potency [18] | Potency [20]

C[C@H]1C[C@H]2[C@@H]3CCC4=CC(=O)C=C[C@]4(C)[C@@]3(F)[C@@H](O)C[C@]2(C)[C@@]1(O)C(=O)COP(=O)(O)O
inactive: Potency [1] | Potency [2] | outcome [3] | max response [4] -11.1% | Potency [5] | Potency [6] | Potency [7] | Potency [8] | Potency [9] | Potency [10] | Potency [11] | Potency [12] | Potency [13] | Potency [14] | outcome [15] | Potency [16] | Potency [17] | Potency [18] | Potency [20]

N#C[C@@H]1CC(F)(F)CN1C(=O)CNC1CC2CCC(C1)N2c1ncccn1 (stereo not given in full)
inactive: Potency [1] | Potency [2] | outcome [3] | max response [4] 1.88% | Potency [5] | Potency [6] | Potency [7] | Potency [8] | Potency [9] | Potency [10] | Potency [11] | Potency [12] | Potency [13] | Potency [14] | outcome [15] | Potency [16] | Potency [17] | Potency [18] | Potency [20]

CC1(C)[C@@H]2CC[C@]3(C2)[C@@H]1C(=O)CCC3(C)C
inactive: Potency [1] | Potency [2] | outcome [3] | max response [4] 3.71% | Potency [5] | Potency [6] | Potency [7] | Potency [8] | Potency [9] | Potency [10] | Potency [11] | Potency [12] | Potency [13] | Potency [14] | outcome [15] | Potency [16] | Potency [17] | Potency [19] | Potency [20]

CCOCCn1c(N2CCCN(C)CC2)nc2ccccc21
inactive: Potency [1] | Potency [2] | outcome [3] | max response [4] -3.4% | Potency [5] | Potency [6] | Potency [7] | Potency [8] | Potency [9] | Potency [10] | Potency [11] | Potency [12] | Potency [13] | Potency [14] | outcome [15] | Potency [16] | Potency [17] | Potency [18] | Potency [19] | Potency [20]

COC(=O)Cc1cccc2ccccc12
inactive: Potency [1] | Potency [2] | outcome [3] | max response [4] -1.93% | Potency [5] | Potency [6] | Potency [7] | Potency [8] | Potency [9] | Potency [10] | Potency [11] | Potency [12] | Potency [13] | Potency [14] | outcome [15] | Potency [16] | Potency [17] | Potency [18] | Potency [20]

C/C(=C\C(C)CC(C)CC(C)C)C1CC(=O)OC1=O (stereo not given)
inactive: Potency [1] | Potency [2] | outcome [3] | max response [4] -12% | Potency [5] | Potency [6] | Potency [7] | Potency [8] | Potency [9] | Potency [10] | Potency [11] | Potency [12] | Potency [13] | Potency [14] | outcome [15] | Potency [16] | Potency [17] | Potency [18] | Potency [19] | Potency [20]
